# Measured values as given in the supplement of paper PMC3545927.
# The other results are listed elsewhere or left out. The true hit rate is not given.
# Target: furin, P09958
# Assay: furin cleavage Z-score vs untreated control; higher = more cleavage, active = 3.5 or more, inactive = 1 or less, 8 variable residues between constant flanks
# Method in brief: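 The cleavage Z-score is the log read count relative to furin-free reactions, lowess-adjusted and scaled by median absolute deviation. Counts came from sequencing DNA released from bead-bound 8-mer peptide–cDNA fusions after digestion with purified furin for 7.5, 15 or 30 min.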
# 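Also: purified furin at 1:10 enzyme:substrate in 50 mM HEPES pH 7.5.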
# Sequence of furin, P09958 (P09958 whole entry): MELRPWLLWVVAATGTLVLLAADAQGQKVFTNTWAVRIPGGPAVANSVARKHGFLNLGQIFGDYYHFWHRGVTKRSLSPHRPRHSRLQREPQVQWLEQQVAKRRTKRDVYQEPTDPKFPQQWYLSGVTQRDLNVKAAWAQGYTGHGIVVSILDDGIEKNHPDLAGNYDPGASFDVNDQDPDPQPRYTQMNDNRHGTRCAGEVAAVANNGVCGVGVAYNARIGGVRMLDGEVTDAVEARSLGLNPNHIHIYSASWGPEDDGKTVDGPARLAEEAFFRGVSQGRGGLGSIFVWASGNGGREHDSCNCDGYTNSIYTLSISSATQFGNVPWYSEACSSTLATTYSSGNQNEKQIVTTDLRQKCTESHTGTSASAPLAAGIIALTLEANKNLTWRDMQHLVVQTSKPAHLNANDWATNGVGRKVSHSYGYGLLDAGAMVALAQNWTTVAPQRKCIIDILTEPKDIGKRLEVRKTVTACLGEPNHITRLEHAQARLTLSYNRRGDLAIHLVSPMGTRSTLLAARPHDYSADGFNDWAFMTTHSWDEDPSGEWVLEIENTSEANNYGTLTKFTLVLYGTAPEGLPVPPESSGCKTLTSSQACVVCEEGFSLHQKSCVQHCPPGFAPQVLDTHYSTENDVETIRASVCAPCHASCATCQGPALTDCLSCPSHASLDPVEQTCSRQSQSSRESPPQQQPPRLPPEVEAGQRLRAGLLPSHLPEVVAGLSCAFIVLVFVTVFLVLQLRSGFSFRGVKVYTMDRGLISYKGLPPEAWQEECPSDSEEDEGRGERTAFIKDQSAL
Sequence,furin cleavage Z-score (7.5 min),furin cleavage Z-score (15 min),furin cleavage Z-score (30 min)
CATTVRLRAYAGNASASA [HC928],0.53 (inactive),0.398 (inactive),-0.429 (inactive)
CAVQAWKSKKAGNASASA [HC1473],0.322 (inactive),1.5,-0.486 (inactive)
CAREDRDVNDAGNASASA [FS-2393],-1.02 (inactive),-2.7 (inactive),0.632 (inactive)
CARMRRYADAAGNASASA [FS-2355],5.77 (active),7.7 (active),6.66 (active)
CARMMRPVSDAGNASASA [FS-1753],-0.43 (inactive),0.272 (inactive),-0.677 (inactive)
CARIRRMADAAGNASASA [FS-2339],8.4 (active),10.5 (active),8.11 (active)
CARSGRSANAAGNASASA [FS-2522],1.32,0.616 (inactive),1.79
CARIRRMWNDAGNASASA [FS-2955],3.22,2.6,4.32 (active)
CARDVRLVDAAGNASASA [FS-2655],-0.899 (inactive),-0.757 (inactive),0.398 (inactive)
CATDCFRKHPAGNASASA [HC452],0.56 (inactive),-0.196 (inactive),1.34
CAYLKGKWVPAGNASASA [HC549],0.545 (inactive),-0.258 (inactive),-0.41 (inactive)
CAMEECSQHPAGNASASA [HC1779],-0.177 (inactive),-0.782 (inactive),2.64
CARCKRTVLDAGNASASA [FS-2482],0.324 (inactive),1.14,3.14
CARKKRTLRGAGNASASA [FS-2037],5.12 (active),8.31 (active),6.62 (active)
CARKKRSTGVAGNASASA [FS-2694],8.73 (active),11.5 (active),10.3 (active)
CARCKRGTGVAGNASASA [FS-2898],6.24 (active),6.78 (active),5.78 (active)
CARCKRGMKKAGNASASA [FS-1818],0.324 (inactive),0.604 (inactive),3.09
CARCVRDCDPAGNASASA [FS-3243],0.0718 (inactive),1.92,2.77
CARCKRDCLEAGNASASA [FS-1996],9.7 (active),9.34 (active),8.23 (active)
CAEVVTSTGVAGNASASA [HC2236],0.288 (inactive),-1.6 (inactive),-0.142 (inactive)
CARCRRGFGVAGNASASA [FS-1849],0.0621 (inactive),1.42,1.48
CAMEECLQHLAGNASASA [HC24],0.426 (inactive),0.849 (inactive),1.01

Sequence,furin cleavage Z-score (7.5 min),furin cleavage Z-score (15 min),furin cleavage Z-score (30 min)
CAMEECIQHLAGNASASA [HC25],2.89,0.509 (inactive),1.63
CARKGKSSSAAGNASASA [FS-1725],-1.17 (inactive),-1.17 (inactive),-0.784 (inactive)
CARKKRTTSAAGNASASA [FS-2345],8.37 (active),8.69 (active),6.28 (active)
CARKKRSTSAAGNASASA [FU2],12.7 (active),14.1 (active),8.12 (active)
CASSASQLSAAGNASASA [HC1261],0.811 (inactive),-0.271 (inactive),-1.07 (inactive)
CARKKRIVTGAGNASASA [FS-2342],4.57 (active),4.97 (active),5.79 (active)
CARKKRPGGGAGNASASA [FS-2344],0.0138 (inactive),0.394 (inactive),-0.0781 (inactive)
CAMKKRDLSAAGNASASA [FS-2872],4.25 (active),5.63 (active),4.84 (active)
CARTYRWLSAAGNASASA [FS-2192],-0.657 (inactive),1.48,0.201 (inactive)
CASGKPAIIPAGNASASA [HC1005],-1.38 (inactive),-0.473 (inactive),0.121 (inactive)
CATTPCSCSWAGNASASA [HC1900],-1.59 (inactive),-2.52 (inactive),-0.421 (inactive)
CARNTRSDEDAGNASASA [FS-3014],-1.02 (inactive),-0.114 (inactive),-1.53 (inactive)
CARHTPVNSWAGNASASA [HC1571],1.44,0.608 (inactive),0.598 (inactive)
CARHTRSAEDAGNASASA [FS-2681],11.3 (active),11.4 (active),9.18 (active)
CAGHTVSGFVAGNASASA [HC357],1.57,-0.476 (inactive),-0.897 (inactive)
CARHTRSYDYAGNASASA [FS-1897],1.79,2.03,4.9 (active)
CARSIRDAEDAGNASASA [FS-2805],0.647 (inactive),0.756 (inactive),1.52
CARGRRKDDYAGNASASA [FS-2417],0.188 (inactive),-0.41 (inactive),0.301 (inactive)
CARIIRSSEDAGNASASA [FS-2950],3.85 (active),3.61 (active),5.54 (active)
CARHTRSIFWAGNASASA [FS-2147],4.67 (active),4.45 (active),7.05 (active)
CARGDRFSEDAGNASASA [FS-2931],-1.45 (inactive),-0.738 (inactive),-1.76 (inactive)
CATTPCSGFWAGNASASA [HC1907],-1.56 (inactive),-0.535 (inactive),-0.967 (inactive)
